Reference: PubChem BioAssay AID778 (Sanford-Burnham Center for Chemical Genomics, 2007)
Screen size: about 96,000 compounds; about 20,000 (21%) were called active. These entries were drawn from the full list. A number with no mark means an inactive call.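 The calls were made as follows: active = CYP2C19 inhibition above a set limit at 5 µM in the primary screen (cut at about 50% in these data); inactive = the rest.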

target: Cytochrome P450 2C19 (Homo sapiens) (UniProt P33261); test: blockers of cytochrome P450 2C19 activity – biochemical, luminescence, ADME assay, primary screen (AID 778); conditions: CYP2C19 Supersomes, luciferin-H EGE luminescence, 30 min; at 5 µM; active compounds read high;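 also: plate controls were negative control wells for no effect and 2.5 mM tranylcypromine positive control for full effect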
Sequence (P33261 whole entry, looked up): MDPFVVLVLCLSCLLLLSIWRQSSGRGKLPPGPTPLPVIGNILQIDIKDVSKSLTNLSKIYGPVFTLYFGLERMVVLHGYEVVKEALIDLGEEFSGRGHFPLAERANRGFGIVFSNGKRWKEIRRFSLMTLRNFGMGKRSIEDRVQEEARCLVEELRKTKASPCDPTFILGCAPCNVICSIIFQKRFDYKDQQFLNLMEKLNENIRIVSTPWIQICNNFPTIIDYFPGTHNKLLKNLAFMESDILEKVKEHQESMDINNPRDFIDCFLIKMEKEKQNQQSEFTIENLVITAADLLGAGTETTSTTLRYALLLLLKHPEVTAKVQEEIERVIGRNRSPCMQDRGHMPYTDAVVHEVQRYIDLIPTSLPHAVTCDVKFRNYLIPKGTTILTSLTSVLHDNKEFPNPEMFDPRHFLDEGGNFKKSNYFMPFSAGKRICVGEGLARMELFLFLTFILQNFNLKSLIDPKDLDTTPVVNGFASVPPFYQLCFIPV

With O=C(c1cccs1)N1CCN(Cc2ccc3c(c2)OCO3)CC1 as the molecule, how does the inhibition read?
Its inhibition is 56.9% (active).

O=C(O)CCC(=O)NCc1ccc2[nH]c3c(c2c1)CCCC3 was tested. Which inhibition did it give?
The inhibition was -16.4%.

Which inhibition does the source give for CCCN1C(=O)C(NS(=O)(=O)c2ccc(N)cc2)(C(F)(F)F)C(C(=O)OC)=C1C (stereo not drawn) here?
The inhibition was 6.9%.

How did the inhibition turn out when Cc1cc(C(F)(F)F)nn1CC(=O)N1CCCC1 was run?
The inhibition was -1.5%.

Which inhibition does the source give for Cc1ccc(Cc2cncc(O)c2)cc1S(=O)(=O)O here?
The inhibition was 1.6%.

How did the inhibition turn out when Cn1c(=O)cc(OCCCC(=O)N2CCN(Cc3ccc4c(c3)OCO4)CC2)c2ccccc21 was run?
Its inhibition is 36.7%.

How did the inhibition turn out when Cc1ccc(S(=O)(=O)n2cnc3ccccc32)c(C)c1 was run?
Its inhibition is 4.5%.

With O=C1N=C(N2CCOCC2)S/C1=C\C=C/c1ccccc1 as the molecule, how does the inhibition read?
The inhibition was 10.8%.

Which inhibition does the source give for CC1CCN(C(=O)Cn2cc(C(=O)c3ccco3)c3ccccc32)CC1 here?
The inhibition was 17.1%.

How did the inhibition turn out when COc1ccc(CNC2CCCCC2)cc1 was run?
The inhibition was 69.4% (active).

How did the inhibition turn out when CCOC(=O)c1[nH]c2ccc(OC)cc2c1NC(=O)N1CCOCC1 was run?
Its inhibition is 2.7%.

Cc1nn(C(=O)c2ccoc2C)c(N)c1-c1ccccc1 was tested. Which inhibition did it give?
Its inhibition is 29.7%.

For CSc1ccc(S(=O)(=O)NC2CCCCC2)cc1, which inhibition is on record?
The inhibition was 88.8% (active).

COc1ccc2c(c1)cc1n2CCN=C1NN was tested. Which inhibition did it give?
The inhibition was 92.9% (active).

With CCCC(=O)Nc1cc(OCC)c(NC(=O)NC2CCCCC2)cc1OCC as the molecule, how does the inhibition read?
Its inhibition is 10.5%.

For O=c1[nH]n(-c2cccc(Cl)c2)c2ncccc12, which inhibition is on record?
Its inhibition is -10.9%.

How did the inhibition turn out when Cc1ccc(S(=O)(=O)NCc2csc(C)n2)c(C)c1 was run?
Its inhibition is 13.3%.

O=C(NCCc1ccccc1)c1ccc(OCCOc2ccccc2)cc1 was tested. Which inhibition did it give?
Its inhibition is -7.8%.

For Cc1ccc(S/C(=N\S(=O)(=O)c2ccc(Cl)cc2)c2ccccc2)cc1, which inhibition is on record?
Its inhibition is 24.1%.

How did the inhibition turn out when N#CC(=C1SC=CS1)c1nc(-c2ccccc2)cs1 was run?
Its inhibition is 65.1% (active).

Which inhibition does the source give for Cc1cccc(NC(=S)Nc2ccc(Br)cc2)c1 here?
The inhibition was 66.8% (active).

How did the inhibition turn out when CCOc1ccc(Cn2nnc(C(=O)NCc3ccccc3)c2N)cc1 was run?
Its inhibition is -7%.

For O=C(Nc1cc(-c2nn(CC(=O)N3CCCCC3)c(=O)c3ccccc23)ccc1N1CCOCC1)c1ccc(Cl)cc1, which inhibition is on record?
Its inhibition is 7.3%.

With CC(C)NC(=O)c1ccc(Sc2ccccc2)c([N+](=O)[O-])c1 as the molecule, how does the inhibition read?
The inhibition was 36.8%.

How did the inhibition turn out when COc1cccc2c1OCC1COc3c(c(=O)n(C)c(=O)n3C)C21 (stereo not drawn) was run?
The inhibition was -1%.

Which inhibition does the source give for COc1ccc(CNC(=O)c2c(C)cc(=O)oc2C)cc1OC here?
The inhibition was 5.4%.

How did the inhibition turn out when COCCn1c(CN2CCC(Cc3ccccc3)CC2)nc2c1c(=O)n(C)c(=O)n2C was run?
The inhibition was 49.4%.

How did the inhibition turn out when O=[N+]([O-])c1ccccc1/C=N/n1c(COc2ccccc2)n[nH]c1=S was run?
Its inhibition is 8.1%.

Which inhibition does the source give for CCn1c(CSc2nncn2-c2ccc(OC)cc2)nc2cc(S(=O)(=O)N(C)C)ccc21 here?
The inhibition was 21.5%.

O=C1CC(C(F)(F)C(F)(F)C(F)(F)C(F)(F)F)=Nc2ccccc2N1 was tested. Which inhibition did it give?
The inhibition was 35.1%.

With CCOc1ccc(-c2nc(C)sc2CC(=O)O)cc1 as the molecule, how does the inhibition read?
The inhibition was 12.3%.

With CC1CCCCN1S(=O)(=O)c1ccc(C(=O)Nc2nnc(-c3cccs3)o2)cc1 (stereo not drawn) as the molecule, how does the inhibition read?
The inhibition was 10.3%.

CC(=O)NNc1cc(=O)c2c(=O)n(C)c(=O)n(C)c2[nH]1 was tested. Which inhibition did it give?
The inhibition was -1.8%.

Which inhibition does the source give for CCOc1nc(OCC)nc(-n2cc(-c3ccccc3)nn2)n1 here?
The inhibition was 3.5%.

For O=C(CN1CCOCC1)N1CCCc2c1c(=O)oc1ccc(OCc3ccccc3)cc21, which inhibition is on record?
Its inhibition is 29.5%.

Which inhibition does the source give for Cc1cc2[nH]ncc2cc1NC(=S)NC(=O)c1ccccc1 here?
Its inhibition is 99.2% (active).

CC1(N2CCOCC2)CC2(O)C(=[N+]1[O-])CCc1nonc12 (stereo not drawn) was tested. Which inhibition did it give?
The inhibition was 21.6%.

Which inhibition does the source give for COc1ccc(OC)c2c(N)c(C#N)c(C(F)(F)C(F)(F)F)nc12 here?
The inhibition was -11.1%.

Which inhibition does the source give for CSc1sc(C)cc1C1C(C#N)=C(N)N(c2cccnc2)C2=C1C(=O)CCC2 (stereo not drawn) here?
The inhibition was 29.4%.

How did the inhibition turn out when CCn1c(=N)c(S(=O)(=O)c2ccc(F)cc2)cc2c(=O)n3ccccc3nc21 was run?
Its inhibition is 69.6% (active).

Which inhibition does the source give for COc1cccc(-c2nn(C)c3sc(C(=O)N4CCN(c5ccccc5)CC4)cc23)c1 here?
The inhibition was 23.7%.

Which inhibition does the source give for O=C(NCc1ccco1)c1nc(-c2ccccc2)n(-c2ccccc2)n1 here?
The inhibition was 25.6%.

For CCCOC(=O)Cc1c(O)c2ccccc2[nH]c1=O, which inhibition is on record?
The inhibition was -12.3%.

CCOC(=O)c1cccc(NC(=O)CN(c2ccc(C)cc2)S(=O)(=O)c2c(C)noc2C)c1 was tested. Which inhibition did it give?
Its inhibition is 17.3%.

With O=C(Cc1c(F)cccc1Cl)N1CCN(C(=O)c2ccco2)CC1 as the molecule, how does the inhibition read?
The inhibition was 11.2%.

How did the inhibition turn out when CC(C)C(=O)Nc1cccc(C(=O)Nc2ccc3c(c2)OCO3)c1 was run?
Its inhibition is 30.7%.

How did the inhibition turn out when N#C/C=C1\Sc2ccccc2C(=O)N1CC(=O)N1CCN(S(=O)(=O)c2ccccc2)CC1 was run?
The inhibition was -22.8%.

With CCOC(=O)Nc1ccccc1N1C(=O)c2ccccc2C1=O as the molecule, how does the inhibition read?
Its inhibition is 1.6%.

For c1csc(CN2CCN(Cc3cccs3)C2c2cccs2)c1, which inhibition is on record?
Its inhibition is 16.8%.

For COc1ccc(-c2nnc(SC(C)C#N)o2)cc1 (stereo not drawn), which inhibition is on record?
Its inhibition is 10.9%.

For CCOCCCNC(=O)C(NC(=O)c1ccc(=O)[nH]c1)c1ccc(Cl)cc1 (stereo not drawn), which inhibition is on record?
Its inhibition is -4.8%.

Which inhibition does the source give for O=C1C2(c3ccccc3)CN(CCCO)CC1(c1ccccc1)CN(CCCO)C2 here?
Its inhibition is 6.9%.

For Cc1oc2nc(SCC(=O)NCc3cccnc3)nc(N)c2c1C, which inhibition is on record?
Its inhibition is 8%.

With CCOC(=O)N1CCN(C(=O)c2cnc3n(c2=O)CCS3)CC1 as the molecule, how does the inhibition read?
The inhibition was -15.9%.

Cc1ccc(C(=O)CSc2nc3ccccc3c(=O)n2N)o1 was tested. Which inhibition did it give?
Its inhibition is 33.5%.

How did the inhibition turn out when O=C(CSc1ccc(/C=N/NC(=O)c2cccc(F)c2)o1)Nc1ccccc1 was run?
The inhibition was 17.1%.

How did the inhibition turn out when COC(=O)CN(C(=S)Nc1ccc(Cl)cc1)C1CC(=O)N(c2ccc(OC)cc2)C1=O (stereo not drawn) was run?
Its inhibition is 69.3% (active).

Which inhibition does the source give for CN(C(=O)CSc1nnnn1-c1ccccc1)C1CCCCC1 here?
Its inhibition is 71.1% (active).

O=C(CNC(=O)c1ccc(Cl)cc1Cl)NCC(=O)Nc1ccccc1N1CCOCC1 was tested. Which inhibition did it give?
Its inhibition is 20.6%.

For O=C(Nc1ccccc1N1CCN(C(=O)c2ccccc2)CC1)c1ccc2c(c1)OCO2, which inhibition is on record?
Its inhibition is 67% (active).

With Nc1ccc(Oc2ccc(Cl)cc2)cc1 as the molecule, how does the inhibition read?
The inhibition was 85.1% (active).

Which inhibition does the source give for Cc1cccc(NC(=O)c2ccccc2NC(=O)C(C)(C)C)n1 here?
The inhibition was 30.7%.

With Cc1c(C(=O)NCc2ccccc2)cnn1-c1ccccc1 as the molecule, how does the inhibition read?
Its inhibition is 11.5%.
